Reference: PubChem BioAssay (Tox21)
Inconclusive results are not listed. A number with no mark means an inactive call. Unless noted, calls come from the whole dose curve; as a rule, active = well fitted cell-killing curve with a large enough effect in the repeat runs (not every such curve was filed as active); inconclusive = weak or mixed curves, or effect the other way; inactive = no such curve, though single readings can be large or run the other way.

Target: Peroxisome proliferator-activated receptor delta (Homo sapiens) (UniProt Q03181)
Assay: qHTS assay to identify small molecule antagonists of the peroxisome proliferator-activated receptor delta (PPARd) signaling pathway (AID 743215; active = well fitted inhibition curve with a large enough effect in the signal ratio in the repeat runs, not every such curve was filed as active; the % refers to the signal ratio;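 note: cells stimulated with agonist L165041 at 300 nM final during compound exposure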)
Settings: HEK293H PPARd-UAS-bla, beta-lactamase FRET ratio, antagonist, 17 h; series mostly up to 62 µM; ratio activity, negative = inhibition: at the top concentration
Procedure, shortened: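 Agonist L165041 (300 nM final) added with compound to PPARd-bla HEK293H UAS-bla reporter cells; 17 h incubation at 37 C. Read-out: LiveBLAzer FRET substrate, 2 h at room temperature, fluorescence intensity.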
% is set by controls: 0 for no effect and ±100 for the full control effect.

Peroxisome proliferator-activated receptor delta (Homo sapiens), sequence (Q03181 whole entry, looked up): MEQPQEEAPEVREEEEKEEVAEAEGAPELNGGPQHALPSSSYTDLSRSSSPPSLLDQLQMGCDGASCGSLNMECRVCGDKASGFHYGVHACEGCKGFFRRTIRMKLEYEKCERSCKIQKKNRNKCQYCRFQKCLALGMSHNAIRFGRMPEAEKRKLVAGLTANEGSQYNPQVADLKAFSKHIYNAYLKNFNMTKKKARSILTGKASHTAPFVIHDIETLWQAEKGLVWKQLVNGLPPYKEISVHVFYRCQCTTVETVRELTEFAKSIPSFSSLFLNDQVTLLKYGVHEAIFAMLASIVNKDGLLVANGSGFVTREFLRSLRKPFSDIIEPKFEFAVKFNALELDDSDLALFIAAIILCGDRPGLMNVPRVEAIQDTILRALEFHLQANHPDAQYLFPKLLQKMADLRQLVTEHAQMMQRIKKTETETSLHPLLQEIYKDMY

Compound	ratio activity, negative = inhibition
C[C@H](O)C(=O)Nc1c(I)c(C(=O)NC(CO)CO)c(I)c(C(=O)NC(CO)CO)c1I	1.02%
O=C(O)/C=C/c1ccc(/C=C/C(=O)O)cc1	-0.427%
CC(C)c1cccc(O)c1	0.188% [at 80.4 µM]
Nc1cc(N)cc(C(=O)O)c1	12.6%
CC12CCC(CC1=O)C2(C)C (stereo not given)	0.893%
CCOC(=O)Nc1ccc2c(c1)N(C(=O)CCN1CCOCC1)c1ccccc1S2	-11.3%
CN(C)CCOC(c1ccc(Cl)cc1)c1ccccn1 (stereo not given)	-10.3%
Oc1cc(O)c2c(c1)O[C@H](c1ccc(O)c(O)c1)[C@H](O)C2	0.716%
CC(C)[C@H](N)C(=O)OCCOCn1cnc2c(=O)[nH]c(N)nc21	3.78%
CC(C)[N+](C)(C)CC(O)COc1cccc2ccccc12 (stereo not given)	-3.86%
CC(C)(O)Cc1ccccc1	12.5%
CC(=O)N[C@@H](CCC(N)=O)C(=O)O	14.5%
NC(=O)CCCCC1CCSS1 (stereo not given)	6.16%
CC(C)N1C(=O)c2ccccc2C1=O	9.82%
COC(=O)c1ccc(C(=O)OC)c(C(=O)OC)c1	7.8%
CC(C=O)Cc1ccc(C(C)C)cc1 (stereo not given)	3.59%
NCC[C@H](O)C(=O)N[C@@H]1C[C@H](N)[C@@H](O[C@H]2O[C@H](CN)[C@@H](O)[C@H](O)[C@H]2O)[C@H](O)[C@H]1O[C@H]1O[C@H](CO)[C@@H](O)[C@H](N)[C@H]1O	4.4% [at 0.575 µM]
N#CCN(CC#N)CCN(CC#N)CC#N	0.963%

Target: Bile acid receptor (Homo sapiens) (UniProt Q96RI1)
Assay: qHTS assay to identify small molecule antagonists of the farnesoid-X-receptor (FXR) signaling pathway (AID 743217; active = well fitted inhibition curve with a large enough effect in the signal ratio in the repeat runs, not every such curve was filed as active; the % refers to the signal ratio)
Settings: HEK293T FXR-UAS-bla, beta-lactamase ratio, CDCA-stimulated, 16 h; series mostly up to 62.6 µM; activity change, negative = inhibition: at the top concentration
Procedure, shortened: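 Antagonist mode: chenodeoxycholic acid at 50 uM final stimulates a UAS-driven beta-lactamase reporter in HEK 293T FXR-bla cells during 16 h, 37C compound exposure. Read-out is FRET substrate fluorescence after 2 h at room temperature.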

Bile acid receptor (Homo sapiens), sequence (Q96RI1 whole entry, looked up): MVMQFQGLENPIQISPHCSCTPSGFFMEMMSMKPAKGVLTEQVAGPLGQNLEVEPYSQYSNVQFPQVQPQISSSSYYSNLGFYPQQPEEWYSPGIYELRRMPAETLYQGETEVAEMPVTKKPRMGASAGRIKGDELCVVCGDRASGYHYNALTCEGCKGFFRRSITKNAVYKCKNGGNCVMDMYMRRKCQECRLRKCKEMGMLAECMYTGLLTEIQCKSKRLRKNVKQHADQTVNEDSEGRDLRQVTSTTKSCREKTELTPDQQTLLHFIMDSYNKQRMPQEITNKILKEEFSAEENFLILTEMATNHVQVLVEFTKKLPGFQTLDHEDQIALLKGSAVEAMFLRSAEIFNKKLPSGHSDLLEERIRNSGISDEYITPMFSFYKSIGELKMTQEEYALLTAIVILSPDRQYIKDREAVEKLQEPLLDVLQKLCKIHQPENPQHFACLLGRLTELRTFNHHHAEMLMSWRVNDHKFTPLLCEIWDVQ

Compound	activity change, negative = inhibition
CCC(C)OC(=O)N1CCCCC1CCO (stereo not given)	0.953%
CCn1c(=O)c2c(nc(/C=C/c3ccc(OC)c(OC)c3)n2C)n(CC)c1=O	-2.69%
CCC(C(=O)NC(N)=O)c1ccccc1 (stereo not given)	1.03%
Nc1nc2c(ncn2CCC(CO)CO)c(=O)[nH]1	1.15%

System: not listed separately
Assay: qHTS assay to identify small molecule agonists of the farnesoid-X-receptor (FXR) signaling pathway - cell viability counter screen (AID 743218; active = well fitted cell-killing curve with a large enough effect in the repeat runs; note: nearly all actives have a fitted effect of over 45% in size)
Settings: FXR-bla HEK293T viability, CellTiter-Glo luminescence, 16 h; series mostly up to 62.6 µM; viability change, negative = cytotoxic: at the top concentration
Procedure, shortened: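 Viability counter screen in the same wells: CellTiter-Glo luminescence, 30 min room-temperature incubation, measured after the beta-lactamase read. Cells were GeneBLAzer FXR-UAS-bla HEK 293T, compound-treated 16 h at 37C.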

Compound	viability change, negative = cytotoxic
CC1=CCC2C(C1)C2(C)C (stereo not given)	4.44%
CC(C)c1cccc(O)c1	14.2% [at 81.1 µM]
C=CC(=O)OCCCCCC	-5.17%
CCC(=O)/C=C/c1ccc(OC)cc1	29.3%
Cc1c(F)cc2c(=O)c(C(=O)O)cn3c2c1CCC3C (stereo not given)	-3.8%
CC1=CC(=O)CCC1	5.17%
OC/C=C/c1ccccc1	26.4% [at 81.1 µM]
CCn1c(=O)c2c(nc(/C=C/c3ccc(OC)c(OC)c3)n2C)n(CC)c1=O	4.47%
CCOC(=O)Nc1ccc2c(c1)N(C(=O)CCN1CCOCC1)c1ccccc1S2	-0.993%
Oc1cc(O)c2c(c1)O[C@H](c1ccc(O)c(O)c1)[C@H](O)C2	-2.54%
CCCCCCOC(=O)CC(CC(=O)OCCCCCC)(OC(=O)CCC)C(=O)OCCCCCC	-2.11%
CCCCCOC(=O)Nc1nc(=O)n([C@@H]2O[C@H](C)[C@@H](O)[C@H]2O)cc1F	11.8%
C=C(C)C(=O)NCCCN(C)C	1.13%
NC1CCN(c2cccc(Cl)n2)CC1	-21%
C#CC(O)CCCCC (stereo not given)	-2.19% [at 81.1 µM]
[O-][N+](=Nc1ccccc1)c1ccccc1	0.961%
Cc1cc(C)cc(OCC2CNC(=O)O2)c1 (stereo not given)	-10.2%
CCC(C(=O)NC(N)=O)c1ccccc1 (stereo not given)	1.51%
Nc1nc2c(ncn2CCC(CO)CO)c(=O)[nH]1	-1.45%

Target: Bile acid receptor (Homo sapiens) (UniProt Q96RI1)
Assay: qHTS assay to identify small molecule agonists of the farnesoid-X-receptor (FXR) signaling pathway (AID 743220; active = well fitted activation curve with a large enough effect in the signal ratio in the repeat runs, not every such curve was filed as active; the % refers to the signal ratio)
Settings: HEK293T FXR-UAS-bla, beta-lactamase FRET ratio, 16 h; series mostly up to 62.6 µM; activation: at the top concentration
Procedure, shortened: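 FXR-UAS-bla HEK 293T cells carrying a UAS-driven beta-lactamase reporter were plated for 5 h at 37C/5% CO2, then exposed to DMSO-dissolved Tox21 10K compounds for 16 h at 37C. A LiveBLAzer B/G FRET substrate was loaded for 2 h at room temperature before fluorescence reading.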

Compound	activation
CCC(C)OC(=O)N1CCCCC1CCO (stereo not given)	-1.7%
CC1=CCC2C(C1)C2(C)C (stereo not given)	2.2%
CCC(=O)/C=C/c1ccc(OC)cc1	1.23%
Nc1cc(N)cc(C(=O)O)c1	-2.86%
CCn1c(=O)c2c(nc(/C=C/c3ccc(OC)c(OC)c3)n2C)n(CC)c1=O	0%
CC(=O)N[C@@H](CCC(N)=O)C(=O)O	-0.937%
NC1CCN(c2cccc(Cl)n2)CC1	-0.452%
NC(=O)CCCCC1CCSS1 (stereo not given)	-0.88%
Cc1cc(C)cc(OCC2CNC(=O)O2)c1 (stereo not given)	-0.847%
CCC(C(=O)NC(N)=O)c1ccccc1 (stereo not given)	2.71%
Nc1nc2c(ncn2CCC(CO)CO)c(=O)[nH]1	-1.26%

System: not listed separately
Assay: qHTS assay to identify small molecule antagonists of the farnesoid-X-receptor (FXR) signaling pathway - cell viability counter screen (AID 743221); note: nearly all actives have a fitted effect of over 50% in size
Settings: FXR-bla HEK293T viability, CellTiter-Glo luminescence, 16 h; series mostly up to 62.6 µM; activity change, negative = cytotoxicity: at the top concentration
Procedure, shortened: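 Compound effects on cell number were measured as CellTiter-Glo luminescence in HEK 293T cells expressing FXR-UAS-bla, after 16 h at 37 C with 50 uM CDCA (final).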

Compound	activity change, negative = cytotoxicity
C[C@H](O)C(=O)Nc1c(I)c(C(=O)NC(CO)CO)c(I)c(C(=O)NC(CO)CO)c1I	-7.29%
CCC(C)OC(=O)N1CCCCC1CCO (stereo not given)	11%
CC1=CCC2C(C1)C2(C)C (stereo not given)	8.7%
O=C(O)/C=C/c1ccc(/C=C/C(=O)O)cc1	-1.04%
C=CC(=O)OCCCCCC	13.7%
Nc1cc(N)cc(C(=O)O)c1	-12.8%
Cc1c(F)cc2c(=O)c(C(=O)O)cn3c2c1CCC3C (stereo not given)	15.2%
CC12CCC(CC1=O)C2(C)C (stereo not given)	2.24%
CC1=CC(=O)CCC1	7.41%
OC/C=C/c1ccccc1	0.285% [at 81.1 µM]
CC(C)(O)C(=O)c1ccc(OCCO)cc1	13.5%
CCn1c(=O)c2c(nc(/C=C/c3ccc(OC)c(OC)c3)n2C)n(CC)c1=O	-14.1%
CN(C)CCOC(c1ccc(Cl)cc1)c1ccccn1 (stereo not given)	-1.12%
CCCCCCOC(=O)CC(CC(=O)OCCCCCC)(OC(=O)CCC)C(=O)OCCCCCC	-0.395%
CC(C)[C@H](N)C(=O)OCCOCn1cnc2c(=O)[nH]c(N)nc21	-0.315%
CC(C)[N+](C)(C)CC(O)COc1cccc2ccccc12 (stereo not given)	-14.7%
CC(C)(O)Cc1ccccc1	9.81%

Compound	activity change, negative = cytotoxicity
CC(=O)N[C@@H](CCC(N)=O)C(=O)O	-19.5%
CCCCCOC(=O)Nc1nc(=O)n([C@@H]2O[C@H](C)[C@@H](O)[C@H]2O)cc1F	17.2%
C=C(C)C(=O)NCCCN(C)C	-0.293%
NC1CCN(c2cccc(Cl)n2)CC1	0.492%
NC(=O)CCCCC1CCSS1 (stereo not given)	16.3%
C#CC(O)CCCCC (stereo not given)	3.39% [at 81.1 µM]
[O-][N+](=Nc1ccccc1)c1ccccc1	11.9%
Cc1cc(C)cc(OCC2CNC(=O)O2)c1 (stereo not given)	-3.59%
CC(C)N1C(=O)c2ccccc2C1=O	-13.6%
COC(=O)c1ccc(C(=O)OC)c(C(=O)OC)c1	0.132%
CC(C=O)Cc1ccc(C(C)C)cc1 (stereo not given)	18.5%
NCC[C@H](O)C(=O)N[C@@H]1C[C@H](N)[C@@H](O[C@H]2O[C@H](CN)[C@@H](O)[C@H](O)[C@H]2O)[C@H](O)[C@H]1O[C@H]1O[C@H](CO)[C@@H](O)[C@H](N)[C@H]1O	9.05% [at 0.55 µM]
N#CCN(CC#N)CCN(CC#N)CC#N	-10.7%
CCC(C(=O)NC(N)=O)c1ccccc1 (stereo not given)	-19.4%
CC/C=C\C#N	7.41%
Nc1nc2c(ncn2CCC(CO)CO)c(=O)[nH]1	4.43%
